ChEMBL document CHEMBL3988442, “University of Dundee, Small-Polar-MMV Screening Library” (2021)
The campaign covered roughly 48,000 compounds. About 13,000 (27%) showed an effect of 50% or more. This is one part of the list.

These compounds were tested on Wolbachia pipientis (assay: Anti-Wolbachia Cell-Based Screen). Details: 5 µM.
Assay type: functional
Design: scale not given: in the data most compounds retested in dose-response had high values

Compound | Percent Effect
CCCOC(=O)C(C)Sc1nnnn1C1CCOCC1 (stereo not given) | -23.26%
Cc1nc(-c2cc(C(=O)N3CCCN(C)CC3)c3ccccn23)cn1C.O=C(O)C(F)(F)F | -23.06%
CC(C)n1ccnc1C1CCN(C(=O)c2ccccn2)CC1 | -22.55%
COCCN1CCC(CN(C)c2nc3c(s2)c(C)nn3C)C1 (stereo not given) | -0.8373%
CC(C)N1CCC(N2CCOC3(CCCC3)C2)C1=O (stereo not given) | 10.32%
CCNC(=O)C(C)(C)NC(=O)NCc1cccc(Br)c1 | 5.794%
O=C1CC(NS(=O)(=O)N2CCOCC2)CN1Cc1ccccc1 (stereo not given) | 1.886%
CCc1noc(C)c1C(=O)N1CCN(c2nc(C)cc(OC)n2)CC1 | -4.975%
COc1ncccc1C(=O)N(C)Cc1nc(-c2ccccn2)no1 | 0.08907%
COc1cc(N2CCC3(CC2)C(c2ccncc2)CC(=O)N3C)ncn1 (stereo not given) | 16.73%
CCC[C@H]1CN(CCS(C)(=O)=O)C[C@@H]1NC(=O)c1cc(CC)on1 | 21.57%
CC(C)COCCC(=O)NS(=O)(=O)c1ccc(Cl)s1 | 13.2%
NC1CCN(C2CCN(c3ccc(-c4ccco4)cc3)CC2)CC1 | -26.06%
NC(=O)c1nc(CN2CCOC(C(F)(F)F)C2)no1 (stereo not given) | -3.309%
CN1CCN([C@@H]2CCN(CC3CCOC3)[C@H]2Cc2cnn(C)c2)CC1.O=C(O)C(F)(F)F.O=C(O)C(F)(F)F.O=C(O)C(F)(F)F (stereo not given in full) | -10.32%
CCc1ccc(C2CC(=O)Nc3cc(NS(C)(=O)=O)ccc32)o1 (stereo not given) | 85.79%
O=C(NCC1CCCN1Cc1ccccc1)NCC1(O)CCC1 (stereo not given) | 10.62%
CCOC(=O)C(C)Nc1ccc(CCN2CCOCC2)cc1 (stereo not given) | 97.92%
COC1COC2(CCN(Cc3ccccc3Cl)CC2)C1.O=C(O)C(F)(F)F (stereo not given) | -10.24%
O[C@@H]1CN(Cc2ccncc2)C[C@H]1Oc1ccccc1 | 125.9%
CCOC(=O)c1nnc2ccccc2c1N1CCN(C(C)C)CC1 | -0.1532%
Cc1noc(-c2cccnc2N(C)Cc2cscn2)n1 | -2.045%
Cc1ncc(CNC(=O)N(C)Cc2ccc([S+](C)[O-])cc2)s1 (stereo not given) | -5.78%
CN(C)CCN1CCOCC2(CCN(Cc3ccc[nH]3)CC2)C1.O=C(O)C(F)(F)F.O=C(O)C(F)(F)F.O=C(O)C(F)(F)F | -10.04%

Compound | Percent Effect
Cc1n[nH]c(C2CN(C(=O)c3ccc4c(c3)CCCC4)CCO2)n1 (stereo not given) | -29.36%
CCOC(=O)NC(CNC(=O)c1cccnc1SC)CC(C)C (stereo not given) | -1.757%
O=C(NCCn1cccc1)C1CCN(C2CCCCC2)CC1 | 3.682%
Cn1ncc2c(=O)[nH]c(CN3CCCC3CC(C)(C)C)nc21 (stereo not given) | 114.1%
Cc1[nH]c(=O)[nH]c(=O)c1CN1CCCC(CCc2ccccc2F)C1 (stereo not given) | 3.318%
O=C(NCCNc1ncccn1)C1CCN(CC(F)(F)F)CC1 | 1.799%
Cc1cncc(C2CCCN(C(=O)c3c[nH]c(=O)[nH]c3=O)C2)n1 (stereo not given) | -6.344%
N#Cc1cccc(NC2CC(=O)N(C3Cc4ccccc4C3)C2)n1 (stereo not given) | 5.834%
CCc1ncncc1C(=O)N1CCN(Cc2cscn2)CC1 | 108.1%
Cc1ccccc1SC1CCN(C(=O)CCCS(N)(=O)=O)CC1 | 85.51%
CCNC(=O)C1(Cc2cc(-c3ccccc3)no2)CCCN(C(C)=O)C1 (stereo not given) | 105.3%
Cc1ccc(F)c(C(=O)N2C[C@@H](C(=O)O)[C@H](c3ccncc3)C2)c1Cl | -4.386%
Cc1cc(C)c(CNC(=O)N2CCCC2c2ccccn2)c(=O)[nH]1 (stereo not given) | 93.91%
CCc1cc(N2CCN(c3cnccn3)CC2)n2nc(C)c(C)c2n1 | 6.49%
COc1cccc(S(=O)(=O)N2C[C@@H](N(C)C)[C@H](C(C)C)C2)c1 | -6.322%
CC(C)N1CCC[C@H]1C(=O)NCC1CCN(c2cnn(C)c(=O)c2)CC1 | -21.78%
CNC(=O)c1cc(C2CCCN2)n[nH]1.Cl (stereo not given) | 155.4%
Cc1noc([C@@H]2CC[C@@H]3[C@@H](CCN3S(=O)(=O)c3cccnc3)O2)n1.O=C(O)C(F)(F)F | 4.369%
Cc1n[nH]c(C)c1-c1cc(-c2ccc[nH]2)nc(N)c1C#N | 119.5%
Cc1nc2ccccc2n1Cc1cc(C(=O)NC2CCOC2)no1 (stereo not given) | 107.5%
CCn1c(Cn2cncn2)nnc1C1CCN(C(=O)CCSC)CC1 | 0.8054%
Cc1cccc(CN2CCCC3(CCN(C4CCSCC4)C3)C2=O)c1 (stereo not given) | -3.098%
O=C(CCc1nc(Cl)n[nH]1)N1CCC2(CCCN(CC3CCC3)C2=O)C1 (stereo not given) | -5.22%
O=S(=O)(Nc1cnc(N2CCOCC2)nc1)c1cccc(F)c1 | -8.595%

Compound | Percent Effect
COc1c(C)cc(S(=O)(=O)NCC2CNCCOC2)cc1C (stereo not given) | -7.949%
Cc1ccccc1SC1CCN(C(=O)[C@@H]2C[C@@H](N)CN2)CC1 | -21.68%
O=S(=O)(N(Cc1ccccn1)C1CC1)N1CCCC1c1ccco1 (stereo not given) | 17.98%
COc1ccc(-c2nc(CNCCn3cccn3)cs2)cc1 | 30.25%
CN1CCC2(C=C(C(=O)N(C)C)c3ccccc32)CC1 | 111.1%
Cc1ncsc1CCC(=O)NC1CCN(c2ccc(Cl)nn2)CC1 | -3.367%
NC(=O)C1CCN(c2nc3nccc(-c4ccccc4)c3c(=O)[nH]2)CC1 | -1.836%
Cc1cnc(N2C[C@H]3C[C@H](C(=O)N(C)C)[C@@H](C2)O3)nc1 | -7.121%
CC(CO)(NCc1noc(Cc2ccccc2)n1)C1CCCCC1 (stereo not given) | 91.55%
N#Cc1ccc(OC2CCN(CC(=O)NCC3CCCO3)CC2)cc1 (stereo not given) | 1.578%
c1cnn(CC2CN(Cc3csc(C4CCCCC4)n3)CCO2)c1 (stereo not given) | 111.5%
CCN(CC)C(=O)Cn1c(C)cc2nc(SC)n(CC(C)C)c(=O)c21 | 2.572%
CC(C)Oc1cccc(CNC(=O)NC2(CO)CCCC2)c1 | 12.23%
CN(C)CCn1ccc(NC(=O)NC(C)(C)c2nccs2)n1 | 4.261%
O=C(c1cccc(Cn2ccnc2)c1)N1CCCC(n2ccnc2)C1 (stereo not given) | 0.5166%
Cc1ccc(CN2CC(C(=O)Nc3ccccc3)C3(CCOCC3)C2)s1.O=C(O)C(F)(F)F (stereo not given) | -15.56%
CCN(C1CCS(=O)(=O)C1)S(=O)(=O)c1cccc2cc(C)cnc12 (stereo not given) | 2.36%
Cc1ccc(CN(CC(=O)NC2CCOCC2)c2ccc(F)cc2)o1 | -4.166%
Cc1ncc(CNCC(=O)NCC(F)(F)F)n1-c1ccccc1 | -11.81%
CCCOCC(=O)N1CCC2(CC1)c1nc[nH]c1CCN2S(C)(=O)=O | -9.401%
O=C(C1CC1)N1CCC(c2nc(-c3ccccc3)n[nH]2)CC1 | -8.829%
CS(=O)(=O)N1CC2(CCN(CC3CCCCC3)CC2)Cc2ccccc21 | 144%
CC(C)c1noc(-c2cccc(OCC(N)=O)c2)n1 | 109.4%
Cc1cc(-c2noc(C3CCS(=O)(=O)C3)n2)ccc1F (stereo not given) | -6.108%

Compound | Percent Effect
CNc1nc(N2CCN(C3CCCCC3)C(CCO)C2)nc2c1CCC2 (stereo not given) | 13.4%
CSC1=Nc2c(cnn2-c2ccccc2)C2=NCCCN12 | 110.4%
COc1cccc(NC(=O)N2CC[C@@H]3CN(C)S(=O)(=O)[C@@H]3CC2)c1 | 108.6%
c1ccc(Oc2cc(CNCC3CNc4ccnn4C3)ccn2)cc1 (stereo not given) | 3.776%
CC(C)C1CN(C(=O)c2ccc(N3CCCC3)nc2)CCS1 (stereo not given) | -8.119%
Cc1nc(-c2ccccc2C)n(CC(=O)NC(C)C)n1 | -16.1%
CC(C)CC(=O)Nc1cc(C(=O)N(C)C(C)C)ccc1Cl | -13.72%
CC(C)(C)OC(=O)NCC1CCN(C(=O)c2ccccc2O)CC1 | 15.84%
Cc1cccc(N2CC[C@H]3[C@H](CO[C@@H]3CN(C)Cc3ccco3)C2)n1.O=C(O)C(F)(F)F.O=C(O)C(F)(F)F | 52.12%
NCC(=O)N1CCCC1c1ccc(C(=O)NCc2ccoc2)s1 (stereo not given) | -13.99%
CC(C)c1noc(CS(=O)(=O)CC(=O)NCCOc2ccccc2)n1 | 13.06%
Cc1cc(CSCc2ccccn2)on1 | -5.175%
CS(=O)(=O)c1cc(Cl)cnc1C1CCN(C(=O)C2CCCO2)CC1 (stereo not given) | 120.4%
CCOC(=O)CSc1ccc(-c2nc(C)no2)cn1 | -12.26%
O=C(C1CC1)N1CCc2nc(C3CCN(C(=O)C4CC4)C3)nc(O)c2C1 (stereo not given) | 98.35%
O=C(NCc1ccco1)[C@H]1CC[C@@H]2[C@@H](CCN2Cc2cccnc2)O1.O=C(O)C(F)(F)F.O=C(O)C(F)(F)F | -10.47%
Oc1cc(CCC2CCCCN2)cc(-c2cccnc2)c1 (stereo not given) | 13.71%
Cc1nsc(N2CCN(C(=O)Nc3ccc4[nH]ccc4c3)CC2)n1 | 0.5995%
CCN(Cc1ccccc1Cl)Cn1nc(C)c2c(C)onc2c1=O | 88.73%
CCOCC(O)CN1CCN(C(=O)CC(C)(C)C)CC1 (stereo not given) | 2.808%
CC(C)N1C[C@@H]2OCC(=O)N(Cc3ccccc3)[C@@H]2C1 | 4.027%
Cc1c[nH]c(CN(C)C(=O)c2ccc(CSc3nnc[nH]3)o2)n1 | -3.87%
CCOC1CC2(CCN(C(C)=O)CC2)c2cc(F)ccc21 (stereo not given) | -13.1%
